# Compound activity (PubChem BioAssay)
# FLuc inh-1: Photinus pyralis luciferase inhibition. P08659. purified P. pyralis luciferase, luminescence, biochemical. Potency, µM (titrated, usually from 115 µM), actives largely listed as inhibitors. 76,000 compounds, 2.5% hits. AID 1347043; also: nearly all actives have a fitted effect of over 65% in size
#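 Biochemical qHTS: compound (6-point titration) added to 10uM D-luciferin plus 10uM ATP in Tris acetate pH 7.5 buffer with Mg, Tween-20 and BSA, then purified enzyme at 10nM; light output imaged.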
# 3T3 cytotox: cytotoxic compounds in NIH 3T3 cells; NIH 3T3 viability, CellTiter-Glo ATP luminescence, 48-72 h; Potency, µM (top dose mostly 96.7 µM), usual class: inhibitors; 94,000 compounds, 4.3% hits; also: nearly all actives have a fitted effect of over 55% in size
#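 NIH 3T3 cells at 400 cells/well received 23 nL of compound by pintool and were incubated 48 or 72 h at 37 °C. Viability was read as ATP-coupled CellTiter-Glo luminescence.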
# GPT2 inh: blocks human glutamate pyruvate transaminase 2; Potency, µM (top dose mostly 57.7 µM), hits mostly inhibitors; 100,000 compounds, 0.25% hits; Recombinant GPT2, coupled pyruvate oxidase/HRP Amplex Red fluorescence; Q8TD30; AID 1671188; also: nearly all actives have a fitted effect of over 60% in size
#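 Fluorescence of coupled pyruvate oxidase/HRP/Amplex Red system (50uM Amplex, 30 min, dark) reports pyruvate formed by GPT2. Enzyme reaction: 10ng/uL GPT2, 2mM L-alanine, 250uM a-KG, 30 min room temperature, pH 7.5; 50uM AOA control.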
# HEK cytotox: cytotoxic compounds in HEK 293 cells. HEK 293 viability, ATP luminescence (CellTiter-Glo), 48-72 h. Potency, µM (series often up to 115 µM), actives largely listed as inhibitors. 94,000 compounds, 6.6% hits. AID 1345083; also: nearly all actives have a fitted effect of over 60% in size
#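 Cytotoxicity was scored by loss of ATP-coupled luminescence (CellTiter-Glo) in HEK 293 cells. Compound treatment ran 48 or 72 hr at 37 degree Celsius, 5% CO2, 95% humidity.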
# NPR1 antag: human Npr1 receptor antagonism; HEK293 hNpr1 GloSensor cGMP, ANP-stimulated luminescence; Potency, µM (series often up to 46.3 µM), usual class: inhibitors; 76,000 compounds, 1.6% hits; calls by dose curve; also: nearly all actives have a fitted effect of over 60% in size
# Target sequence (P16066 whole entry, looked up): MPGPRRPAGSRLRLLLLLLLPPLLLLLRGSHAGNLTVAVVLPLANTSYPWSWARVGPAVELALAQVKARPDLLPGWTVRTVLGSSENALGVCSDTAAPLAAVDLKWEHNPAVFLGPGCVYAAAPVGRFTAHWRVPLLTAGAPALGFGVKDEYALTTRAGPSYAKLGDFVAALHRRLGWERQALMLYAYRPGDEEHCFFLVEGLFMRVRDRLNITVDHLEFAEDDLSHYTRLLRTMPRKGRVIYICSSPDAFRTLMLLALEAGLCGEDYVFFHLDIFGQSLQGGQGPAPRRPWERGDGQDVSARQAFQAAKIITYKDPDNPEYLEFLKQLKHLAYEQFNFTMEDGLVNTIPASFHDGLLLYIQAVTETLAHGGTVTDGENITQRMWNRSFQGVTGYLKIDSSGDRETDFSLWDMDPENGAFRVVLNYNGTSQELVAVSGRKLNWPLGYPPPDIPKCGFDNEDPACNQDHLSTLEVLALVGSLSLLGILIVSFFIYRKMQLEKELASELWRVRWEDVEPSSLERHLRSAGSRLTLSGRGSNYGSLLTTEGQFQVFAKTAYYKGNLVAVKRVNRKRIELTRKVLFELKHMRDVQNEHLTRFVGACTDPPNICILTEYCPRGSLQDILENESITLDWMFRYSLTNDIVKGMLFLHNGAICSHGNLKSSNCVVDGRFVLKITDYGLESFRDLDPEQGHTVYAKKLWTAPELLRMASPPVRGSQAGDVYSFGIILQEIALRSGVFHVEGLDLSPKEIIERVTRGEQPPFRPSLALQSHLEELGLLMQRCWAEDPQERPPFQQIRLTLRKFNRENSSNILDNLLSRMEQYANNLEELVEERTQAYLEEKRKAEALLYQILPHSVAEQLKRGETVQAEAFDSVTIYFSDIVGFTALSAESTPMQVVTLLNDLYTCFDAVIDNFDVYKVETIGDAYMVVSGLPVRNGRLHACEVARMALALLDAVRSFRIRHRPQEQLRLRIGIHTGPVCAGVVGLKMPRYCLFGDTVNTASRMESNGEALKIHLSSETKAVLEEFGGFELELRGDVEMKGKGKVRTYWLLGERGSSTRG
#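 Compound pre-incubated 30 min at room temperature on GloSensor-loaded HEK293 cells stably carrying hNpr1 and the pGS-40F cGMP biosensor. Stimulation uses hNppA at 0.1 nM final; luminescence is taken at baseline and 20 min post-agonist.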
# FLuc SDR no ATP: binders stabilizing firefly luciferase, without ATP. shares compounds with FLuc inh-1. Purified FLuc-C-HiBiT, Nano-Glo HiBiT luminescence, no ATP. Potency, µM (highest dose often 32.7 µM), actives largely listed as activators. 1,300 compounds, 7.8% hits. AID 1963318; also: nearly all actives have a fitted effect of over 55% in size
# FLuc SDR ATP: binders stabilizing firefly luciferase, plus ATP | shares compounds with FLuc inh-1 | purified FLuc-C-HiBiT + ATP, HiBiT complementation luminescence | Potency, µM (highest dose often 32.7 µM), actives largely listed as activators | 1,300 compounds, 8.7% hits | AID 1963319;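 also: signal reports ligand binding via conformational change of the enzyme rather than luciferase catalysis; nearly all actives have a fitted effect of over 55% in size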
# FLuc inh-2: inhibitors of firefly luciferase enzymatic activity; purified FLuc-C-HiBiT enzyme, luciferin luminescence; Potency, µM (doses to about 32.7 µM), hits mostly inhibitors; shares compounds with FLuc inh-1; 1,300 compounds, 42% hits; also: nearly all actives have a fitted effect of over 70% in size
# Hits are given with their value; - = inactive; ? = inconclusive; . = not tested or not shown; [ ] = remark or other dose. Sampled rows, rich in hits. Any-hit rate of the full collection: about 10%. Unless noted, calls follow the shape of the dose curve; as a rule, active = well fitted curve in the direction sought with a large enough effect; inconclusive = small, poorly fitted or top-dose-only effect, or another doubt; inactive = no such curve, though single readings can be large; an effect the other way counts as inactive or inconclusive.
SMILES,FLuc inh-1,3T3 cytotox,GPT2 inh,HEK cytotox,NPR1 antag,FLuc SDR no ATP,FLuc SDR ATP,FLuc inh-2
CSc1cccc(NC(=O)c2ccc3c(c2)N(C)C2CCCN2C3=O)c1 (stereo not given),14.1µM,-,-,?,-,-,?,?
CC1(Cc2ccc3c(c2)OCO3)CCCN(C(=O)c2ccc3ncsc3c2)C1 (stereo not given),7.9µM,-,-,45µM,-,?,-,?
Cc1nc(-c2c3n(c(=O)n(CC(=O)Nc4ccc5c(c4)OCO5)c2=O)CCCCC3)no1,-,-,-,-,-,.,.,.
OCc1ccnc(-c2ccc(-c3ccn[nH]3)cc2)c1,10µM,-,-,-,5µM,-,?,?
CCOC1CCCN(c2ncnc3c2cnn3-c2ccccc2)C1 (stereo not given),.,.,.,.,.,-,?,?
COc1ccc2cc(C3CN(C(=O)Cc4ccc(O)cc4)CCO3)ccc2c1 (stereo not given),8.9µM,?,-,?,?,-,-,?
O=C(c1cc2ccccc2[nH]1)N1CCN(C(=O)c2nnn3c2COC(c2ccc(Cl)cc2)C3)CC1 (stereo not given),-,-,-,?,-,.,.,.
CN1c2cc(C(=O)Nc3ccc(C(N)=O)cc3)ccc2C(=O)N2CCCCCC21 (stereo not given),-,?,-,?,-,.,.,.
O=C(CC1CCCCC1)NC(Cc1ccccc1)C(=O)N1CCN(c2ccccn2)CC1 (stereo not given),-,?,?,?,-,.,.,.
Cc1ccc(C(=O)Nc2ccc3oc(-c4ccccc4C)nc3c2)cc1,.,.,.,.,.,-,-,-
CCOC(=O)C1(Cc2ccccc2C)CCCNC1 (stereo not given),-,-,-,-,-,.,.,.
CC(=O)NC1(C)CCN(Cc2cccc(-c3ccc4ccccc4c3)c2)C1 (stereo not given),1.78µM,28.2µM,-,35.5µM,?,-,?,11.4µM
COc1cccc(N2C(=O)NC(=NC3CCCC3)C23CCN(Cc2cccn2C)C3)c1 (stereo not given),.,-,-,-,.,.,.,.
O=C(NC[C@H]1Cn2cc(-c3ccc4c(c3)OCCCO4)nc2CO1)c1ccc2c(c1)OCO2,10µM,-,-,?,-,?,?,?
O=C(Nc1ccc2c(c1)OCCO2)N1CCCC(CN2CCOCC2)CC1 (stereo not given),-,-,-,-,-,.,.,.
COc1ccccc1NC(=O)CN1C(=O)CC(c2ccc(C)c(C)c2)=Nc2ccccc21,.,.,.,.,.,-,-,?
COc1ccc(C)cc1NC(=O)c1ccc2c(Cl)c3c(nc2c1)CCC3,.,.,.,.,.,-,-,?
O=C1c2cnc(-c3cccc(CO)c3)nc2OCCN1c1ccccc1,3.2µM,40µM,-,40µM,?,20µM,?,11µM
CN(C)C1CCN(c2ncnc3c2cnn3-c2ccccc2)CC1,.,.,.,.,.,-,-,-
COc1ccc(CN2CCOC[C@H](OCC(=O)N(C)C)C2)cc1,-,-,-,-,-,-,-,-
CCc1ccccc1Nc1nc(-c2cccc(OC)c2OC)no1,14.1µM,?,-,?,-,-,-,?
C=Cc1ccc(-c2nc3ccc(OC)cc3s2)cc1,.,.,.,.,.,12µM,?,0.44µM
CC(C)Cn1ccc2c(NC(=O)CC[C@H]3NC(=O)c4ccccc4NC3=O)cccc21,?,-,-,?,-,.,.,.
CC(C)c1nc2c(c(-c3ccc(O)cc3)n1)CCN(Cc1ccc(OC(F)(F)F)cc1)CC2,-,?,-,?,-,.,.,.
c1ccc(COc2ccccc2-c2nc3ccccc3s2)cc1,.,.,.,.,.,-,-,?
SMILES,FLuc inh-1,3T3 cytotox,GPT2 inh,HEK cytotox,NPR1 antag,FLuc SDR no ATP,FLuc SDR ATP,FLuc inh-2
O=C(O)[C@@H]1CN(Cc2ccccc2)C[C@@H]1C(=O)N1CCOCC1,-,-,-,-,-,.,.,.
CSc1ccc(-c2cccc(CN3CCC(NC(=O)c4ccccc4C)CC3)c2)cc1,.,-,.,-,.,.,.,.
CCCNc1cc(N2CCC(CCC(=O)Nc3ccc4c(c3)OCCO4)CC2)ncn1,11.2µM,-,-,-,?,-,?,9.89µM
Cc1cc(-c2nc3ccccc3s2)ccc1NC(=O)c1cc(Cl)ccc1Cl,.,.,.,.,.,-,-,-
COCc1nc(CCNC(=O)c2cnn3c(C)c(Cc4ccccc4Cl)c(C)nc23)no1,-,?,-,?,-,.,.,.
CSc1ccc(-c2nc3c([nH]2)CC(C)(C)CNC3=O)cc1,13µM,-,-[11.5 µM],?,-,-,-,?
CCCCCNC(=O)C1CCN(c2nccc(Nc3ccccc3F)n2)CC1,.,?,-,?,.,.,.,.
CCc1nn2c(-c3ccco3)ccnc2c1-c1ccc(F)cc1,.,.,.,.,.,-,-,?
NC(=O)COC(=O)c1ccccc1-c1nc2ccccc2s1,.,.,.,.,.,-,-,-
O=C(Nc1ccc2ncnc(N3CCCC3)c2c1)c1ccc(Cl)s1,-,-,-,-,-,.,.,.
Clc1ccccc1Cc1cn2cc(-c3ccccc3)nc2s1,.,.,.,.,.,?,?,0.44µM
CSc1ccc(C(=O)Nc2ccc(-c3nc4ccccc4s3)c(O)c2)cc1,.,.,.,.,.,-,-,-
CCn1nccc1C(=O)N1CCC(CCOC)(NC(=O)c2ccccc2)CC1,.,-,-,-,.,.,.,.
COc1cccc(C(=O)NC2CCN(c3nc4ncccc4o3)C2)c1 (stereo not given),.,-,-,-,.,.,.,.
COCc1nc2nc(-c3ccccc3)c(Nc3ccc(F)cc3)cc2n1C,-,?,-,?,-,.,.,.
Cc1ccccc1C(=O)N1CCC(CCC(=O)N2CCN(C(C)C)CC2)CC1,.,-,-,-,.,.,.,.
CCc1cccc(-n2nnc(-c3nsc(NC(=O)c4cccs4)n3)c2C)c1,.,.,.,.,.,-,-,-
CNC(=O)c1cc(C2CC2)nc2onc(C3CCCN3[S+](=O)([O-])c3cccs3)c12 (stereo not given),.,-,.,-,.,.,.,.
CC(C(=O)NC1CC1)[C@@H]1CC[C@@]2(C)CC[C@H](NC(=O)Nc3cccc(F)c3)[C@@H](C)[C@@H]2[C@H]1O (stereo not given in full),-,-,-,-,-,.,.,.
COc1ccc(C(=O)N[C@H]2CO[C@H]3[C@@H]2OC[C@@H]3Nc2nccc(-c3cccc(F)c3)n2)cc1,-,-,-,?,-,.,.,.
O=C(c1ccccc1Cl)N1CCN(c2ccnc3ccnn23)CC1,.,-,-,-,.,.,.,.
COc1ccc(NC(=O)c2cnc3c(c2)N(C(=O)Cc2cccc(C(F)(F)F)c2)CCC3)cc1OC,-,?,-,?,-,.,.,.
CN(C)c1cccc(C(=O)Nc2ccc3c(N4CCOCC4)ncnc3c2)c1,13µM,-,-,?,-,-,?,?
